Screening data deposited in PubChem BioAssay by National Center for Advancing Translational Sciences (NCATS).
A549 tox – kills or reduces viability of A549 cells in Nrf2 counter-screen; 390,000 compounds, 0.16% hits; Potency, µM (highest dose often 46 µM), without a hit: at the highest dose activity change, negative = cytotoxicity, hits mostly inhibitors; AID 504648; A549 ARE-Fluc cells, CellTiter-Fluor viability, 18-24 h; also: potency is read from the fitted curve at half-maximal effect; % is scaled to controls: 0 for no effect and ±100 for the full control effect
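A549 ARE-Fluc cells in 5% FBS OPTI-MEM, 5000 cells/well, rested 2 h then exposed to compounds in concentration-response for 18-24 h at 37 °C. Viability by CellTiter-Fluor fluorescence (Ex 405/Em 525) after 30 min; luciferase luminescence (BugLite, 15 min, RT) read afterwards.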
Nrf2 ARE act – activators of Nrf2 (ARE) signaling. AREc32 ARE-luciferase reporter (MCF7-derived line), luminescence, 24 h. Potency, µM (titrated, usually from 46.1 µM), for inactives: at the top dose activation, usual class: activators. 410,000 compounds, 0.31% hits. AID 624171; also: potency is read from the fitted curve at half-maximal effect; % of control where 0% means no effect; nearly all actives have a fitted effect of over 65% in size
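Cells of the AREc32 ARE-luciferase line are plated in OPTI-MEM containing 5% FBS and left overnight at 37 deg C. Compounds are pinned in, incubation continues 24 hr, and firefly luciferase signal is then measured.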
12-LOX inh – ALOX12 (human) lipoxygenase inhibition. P18054. purified 12hLO, xylenol orange hydroperoxide absorbance. Potency, µM (series often up to 108 µM), for inactives: at the highest dose activity change, negative = inhibition, usual class: inhibitors. 580,000 compounds, 1.1% hits. AID 1671190; also: potency is read from the fitted curve at half-maximal effect; % is scaled to controls: 0 for no effect and ±100 for the full control effect
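Hydroperoxide product was detected by ferrous iron/xylenol orange as the 573 to 405 nm absorbance ratio. Arachidonic acid at 40 uM (final) was turned over for 30 min at room temperature by 150 nM human 12hLO, pH 7.0 Hepes buffer, after 15 min compound preincubation.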
ERG-DNA inh – blocks human ERG Ets domain binding to DNA; fluorescence polarization, His-ERG Ets domain / labelled DNA; Potency, µM (titrated, usually from 76.9 µM), without a hit: at the highest dose FP activity, negative = inhibition, usual class: inhibitors; 370,000 compounds, 0.028% hits; AID 624246; active = well fitted inhibition curve with a large enough effect in the polarisation, with a control signal flat; inconclusive = small, poorly fitted or top-dose-only effect, or effect the other way, or a change in a side signal; inactive = no such curve, though single readings can be large or run the other way; the % refers to the polarisation;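 also: polarization taken with two DNA probes labelled with fluorescein and Texas red; potency is read from the fitted curve at half-maximal effect; % of control where 0% means no effect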
Target sequence (P11308 whole entry, looked up, the tested form may be a part): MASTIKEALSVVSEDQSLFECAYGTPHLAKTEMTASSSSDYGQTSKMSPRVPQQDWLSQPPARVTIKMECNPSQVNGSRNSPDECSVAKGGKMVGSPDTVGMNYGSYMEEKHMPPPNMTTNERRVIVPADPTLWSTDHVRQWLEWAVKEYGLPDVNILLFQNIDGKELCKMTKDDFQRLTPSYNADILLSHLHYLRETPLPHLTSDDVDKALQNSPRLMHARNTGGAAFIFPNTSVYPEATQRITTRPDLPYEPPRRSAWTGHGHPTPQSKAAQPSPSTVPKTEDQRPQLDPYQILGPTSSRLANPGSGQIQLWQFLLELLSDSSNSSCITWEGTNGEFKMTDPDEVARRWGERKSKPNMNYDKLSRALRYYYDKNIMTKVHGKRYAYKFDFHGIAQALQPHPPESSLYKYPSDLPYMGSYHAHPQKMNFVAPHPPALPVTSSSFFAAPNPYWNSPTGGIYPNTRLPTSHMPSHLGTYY
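His-tagged ERG Ets domain (1 uM in the protein solution; 300mM KCl, 50mM Tris-HCl, 1mM EDTA, 1mM DTT, pH 7.5) received compound, then a probe mix of 5 nM fluorescein-DNA and 100nM Texas-615-DNA. Fluorescence polarization was read for both dyes.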
LDHA inh – blocks human lactate dehydrogenase A; P00338; purified LDHA, NADH/diaphorase-resazurin fluorescence; hits give low values; activity change, % (values are at about 110 or 230 µM); 480,000 compounds, 0.15% hits; AID 1347041; in the data active = activity change below about -30%; inconclusive = mostly about -25% to -30%;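 also: plate controls were DMSO wells for no effect and wells without enzyme for full effect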
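Remaining NADH was detected by diaphorase (0.133 mg/mL) converting 37 µM resazurin to fluorescent resorufin, read at 0 and 20 minutes. The preceding 5-minute room-temperature reaction used 2 nM LDHA, 0.2 mM sodium pyruvate and 0.06 mM NADH at pH 7.4.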
Nrf2 block – Nrf2 pathway inhibition; A549 ARE-Fluc reporter, luciferase luminescence, 18-24 h; Potency, µM (doses to about 46 µM), without a hit: top-dose activity change, negative = inhibition, hits mostly inhibitors; 360,000 compounds, 2.1% hits; also: potency is read from the fitted curve at half-maximal effect; % is scaled to controls: 0 for no effect and ±100 for the full control effect; nearly all actives have a fitted effect of over 60% in size
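Concentration-response testing used A549 ARE_Fluc cells at 5000 cells/well. Following an 18-24 h compound incubation, viability was read by fluorescence (Ex 405/Em 525) and luciferase output by luminescence.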
Numbers without * were called inactive; u = inconclusive; x = no result given; [ ] = another dose, or the depositor's remark. Only some compounds are listed: those with a hit (about 2.7% of all), similar ones and a draw of the others. Unless noted, calls follow the shape of the dose curve; as a rule, active = well fitted curve in the direction sought with a large enough effect; inconclusive = small, poorly fitted or top-dose-only effect, or another doubt; inactive = no such curve, though single readings can be large; an effect the other way counts as inactive or inconclusive.

SMILES	A549 tox	Nrf2 ARE act	12-LOX inh	ERG-DNA inh	LDHA inh	Nrf2 block
Cn1c(CN2CCCCC2)nc2cc(NC(=O)c3ccc(Cl)cc3)ccc21	-4.7%	-0.1%	-17.8%	-9.5%	-3.9	5.8µM*
CN(CC(=O)Nc1ccc(Cl)c(C(F)(F)F)c1)CC(=O)NC1CCCC1	x	x	10.6%	x	0.6	x
C=CCOc1cccc(C2C(C(=O)c3ccco3)=C(O)C(=O)N2Cc2ccncc2)c1 (configuration not stated)	-5.3%	-0.2%	u	-10.3%	4.0	11.2%
COc1cc2cc(C(=O)NCC(=O)Nc3ccc4c(c3)OCCO4)[nH]c2c(OC)c1OC	x	x	-1.2%	x	-3.1	x
c1ccc(CSc2n[nH]c(-c3ccco3)n2)cc1	-14.6%	2.8%	6.7%	-4.8%	0.4	1.7%
O=C(Cc1ccc(C(F)(F)F)cc1)NCCc1ccccn1	x	x	-13.0%	x	2.4	x
FC(F)C(F)(F)Sc1nc2ccccc2[nH]1	x	x	-3.4%	x	4.3	x
COc1ccccc1Nc1cc2cc(Br)ccc2c(=O)[nH]1	-12.8%	13.1%	8.91µM*	32.3%	11.9	-24.2%
Cc1ccc2oc(-c3cccc(NC(=O)c4cccs4)c3C)nc2c1	x	x	u	x	1.2	x
O=C(CN1C(=O)NC2(CCCC2)C1=O)Nc1ccccc1C(F)(F)F	-8.8%	-0.7%	-0.4%	5.9%	-9.5	-1.3%
CCOCCOC(=O)c1nc2ccccc2nc1Nc1cc(C)cc(C)c1	x	x	7.08µM*	x	3.0	x
O=C(NCc1cccnc1)c1ccc(S(=O)(=O)N2CCCCCC2)cc1	3.2%	0.5%	-2.5%	0.2%	-6.1	-28.2%
S=C(NCCSc1ccc(Cl)cc1)Nc1ccc(Nc2ccccc2)cc1	x	x	35.5µM*	x	7.5	x
O=[N+]([O-])c1cccc(NN=Nc2ccccc2)c1	u	19.8%	15.8µM*	0.5%	-2.3	u
O=[N+]([O-])c1cc(Br)cc(C=Nc2ccc3c(c2)OCO3)c1O	-16.3%	0.8%	35.5µM*	-15.3%	7.9	15.2%
CCn1c(C)nc2cc(-c3nc4n(n3)Cc3ccccc3-4)ccc21	-6.7%	-4.5%	x	0.8%	2.4	2.31µM*
CC(=O)c1cccc(NS(=O)(=O)c2cc3c(cc2C)N(C(C)=O)CCO3)c1	u	-0.9%	-3.4%	-13.4%	0.2	18.4µM*
COc1ccc(C2Nc3ccccc3C(=O)N2Cc2cccc(Cl)c2)cc1COc1ccc(NC(C)=O)cc1 (configuration not stated)	-15.7%	x	x	x	9.9	23.1µM*
O=C1c2ccccc2NC(c2ccc(Cl)cc2Cl)N1Cc1ccccc1 (configuration not stated)	u	-1.0%	0.0%	-3.6%	5.0	x
COc1ccc(C2(CNC(=O)/C=C\c3ccco3)CCCC2)cc1OC	-4.3%	u	44.7µM*	-1.2%	-2.1	10.0%
CN(CC(=O)Nc1cccc(F)c1)C(=O)c1cccc(S(=O)(=O)N2CCN(c3ccc(F)cc3)CC2)c1	u	3.1%	0.4%	-6.3%	-0.9	16.4µM*
COc1ccc(/C=N/NC(=S)Nc2ccccc2)cc1	0.2%	0.3%	50.1µM*	1.5%	-10.9	-11.3%
CCOc1cc(CNc2ccc(N3CCN(C(C)=O)CC3)cc2)cc(Br)c1OC	-0.5%	5.3%	u	1.9%	2.9	u
Cn1c(=O)cc(C(=O)NC2CCCc3c2[nH]c2c(Cl)cccc32)c2ccccc21 (configuration not stated)	x	x	10.8%	x	x	x
Cc1ccc(-c2n[nH]c(=O)c3ccccc23)cc1S(=O)(=O)N1CCC(C)CC1	x	x	-111.2%	x	10.2	x
SMILES	A549 tox	Nrf2 ARE act	12-LOX inh	ERG-DNA inh	LDHA inh	Nrf2 block
CCCCN1C(=O)C(NC(C)=O)c2cc(Br)ccc21 (configuration not stated)	-2.2%	-0.8%	10.8%	-3.6%	-4.3	-17.4%
COc1ccc(/C=N/NC(=O)c2cccc([N+](=O)[O-])c2)cc1OC(=O)c1ccc(C)cc1	u	0.4%	0.0%	1.2%	4.1	20.6µM*
S=C(Nc1ccc(Oc2ccc(NC(=S)NC3CCCCC3)cc2)cc1)NC1CCCCC1	0.7%	0.0%	11.2µM*	-0.1%	-6.3	-16.0%
CC(C)(C)c1ccc(S(=O)(=O)N2CCN(CC(O)COCC3CCCO3)CC2)cc1 (configuration not stated)	1.3%	-0.1%	14.8%	1.0%	-1.0	-9.4%
O=C(CSc1ccc([N+](=O)[O-])cc1)Nc1cccc(S(=O)(=O)Nc2ccccc2F)c1	-8.5%	0.6%	39.8µM*	-8.0%	0.4	-9.0%
CN(C)C(CNC(=O)c1cc(=O)c2cc(Cl)ccc2o1)c1ccco1 (configuration not stated)	x	x	u	x	-2.0	x
O=C(Nc1c(O)c2ccccc2[nH]c1=O)c1ccco1	1.7%	10µM*	-1.7%	10.9%	-2.0	6.0%
O=S(=O)(O)c1cc(O)c(N=Nc2ccc(O)cc2O)c2ccccc12	20.6µM*	4.7%	8.91µM*	43.6%	29.0	u
Nc1ccc(S(=O)(=O)N2CCc3ccccc32)cc1	-1.1%	0.1%	0.0%	4.2%	-3.3	u
CN(Cc1cc(Cl)cc(Cl)c1)CC(C(=O)c1ccccc1)c1ccccc1 (configuration not stated)	10.9%	11.2µM*	3.3%	x	-3.0	-7.7%
Cc1c(C(c2cccc([N+](=O)[O-])c2O)c2c(C)n(C)n(-c3ccccc3)c2=O)c(=O)n(-c2ccccc2)n1C	-16.5%	0.5%	-18.7%	-12.1%	6.5	4.3%
Fc1ccc(Br)cc1-c1nnc2sc(Cn3cccn3)nn12	x	x	u	x	-22.8	x
CCCc1cc(=O)oc2c3c(cc(OCC(=O)NCc4ccncc4)c12)OC(C)(C)CC3	u	0.6%	19.6%	-11.4%	2.6	11.6µM*
Cc1cc(N)ccc1NC(=O)c1ccccc1	-11.5%	0.2%	-22.6%	-1.6%	-2.9	13.6%
O=C(NCc1ccco1)c1nc2ccccc2s1	0.0%[1.84 µM]	12.6µM*	17.4%	-1.4%	-0.7	u
CCOc1ccc(/C=C/c2nc(C#N)c(NCCCn3ccnc3)o2)cc1	x	x	44.6%	x	-5.8	x
COc1ccc(NC(=O)c2nnc(COCC(=O)NC3CCCCC3)s2)cc1	x	x	u	x	0.1	x
Cc1cc2cc(NS(=O)(=O)c3ccccc3)ccc2[nH]1	x	x	-28.7%	x	-0.8	x
COc1ccc(NC(=O)c2ccco2)cc1NC(=O)COc1cc(C)ccc1C(C)C	-18.6%	-0.7%	-19.4%	3.6%	0.5	18.4µM*
